According to PubChem BioAssay (EPA / NIEHS):
Values joined by “and” are separate entries in the source; they are usually repeats but may differ in a detail not shown here. Identical values can stand only once. Records with an inconclusive call do not appear. More than one record can exist for a structure, and the calls need not agree. Active and inactive are the calls of the source. The calls were made as follows, unless noted: active = hit-call score of the fitted dose curve at least 0.9, where 1 is the maximum; inactive = score below 0.9.

Experiments:
[1] = molecular target: Steroid hormone receptor ERR1 (Homo sapiens) (UniProt P11474); test: ATG_ERRa_TRANS: Attagene TRANS-FACTORIAL HepG2 Assay for human Estrogen-Related Receptor alpha (ERRa) (AID 2282971; active = hit-call score of the fitted dose curve at least 0.9, where 1 is the maximum); settings: HepG2 Attagene TRANS reporter, ERRa transactivation
Sequence of Steroid hormone receptor ERR1 (Homo sapiens) (P11474 whole entry, looked up, the tested form may be a part): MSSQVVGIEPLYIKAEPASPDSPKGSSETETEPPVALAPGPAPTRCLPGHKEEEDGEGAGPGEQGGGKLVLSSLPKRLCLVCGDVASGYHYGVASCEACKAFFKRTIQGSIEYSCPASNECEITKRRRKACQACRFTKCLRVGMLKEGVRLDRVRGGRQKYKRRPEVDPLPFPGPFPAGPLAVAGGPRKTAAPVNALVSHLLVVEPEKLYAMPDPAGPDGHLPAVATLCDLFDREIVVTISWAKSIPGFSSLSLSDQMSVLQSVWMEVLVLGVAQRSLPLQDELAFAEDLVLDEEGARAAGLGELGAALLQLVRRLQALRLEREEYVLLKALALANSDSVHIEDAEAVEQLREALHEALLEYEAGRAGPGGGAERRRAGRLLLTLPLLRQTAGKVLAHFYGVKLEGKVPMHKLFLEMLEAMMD
How it was run: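 HepG2 cells transiently transfected with GAL4-UAS reporter units and chimeric NR-Gal4 constructs; after 24 hour compound incubation, reporter mRNA quantified by RT-PCR, fluorescent labelling and capillary electrophoresis, gain of signal versus DMSO.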

[2] = BSK_3C_Vis: BioMAP Diversity Plus: 3C Assay for Morphology Visualization (AID 2283025); settings: primary human endothelial cells (HUVEC);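 also: fitted both ways so gain or loss versus DMSO counts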;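 as to AC50: light microscopy image of cell morphology used as background control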
How it was run: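 Light-microscopy visualization of HUVEC cultures at 24 h post-treatment, with DMSO as baseline for bidirectional fitting.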

[3] = read-out: Vascular endothelial growth factor receptor 2 (Homo sapiens) (UniProt P35968); test: BSK_4H_VEGFRII: BioMAP Diversity Plus: 4H Assay for Vascular endothelial growth factor receptor 2 (VEGFR2) Biomarker Activity (AID 2283031); settings: primary human endothelial cells (HUVEC); actives raise or lower the signal;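 as to AC50: cell-surface VEGFR2 protein level quantified by ELISA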
How it was run: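 Primary human umbilical vein endothelial cells (4H system), 24 h exposure; cell-surface VEGFR2 measured by ELISA. Bidirectional fitting versus DMSO; cytotoxicity checked in parallel by SRB total-protein staining.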

[4] = read-out: Transforming growth factor beta 1 (TGFb1), TGFB1 (gene 7040); test: BSK_BE3C_TGFb1: BioMAP Diversity Plus: BE3C Assay for Transforming growth factor beta 1 (TGFb1) Biomarker Activity (AID 2283036); settings: primary human bronchial epithelial cells; actives raise or lower the signal
How it was run: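 ELISA readout of TGF-b1 from human lung bronchial epithelial primary cells, taken 24 h post-treatment. Gain or loss of signal fitted relative to DMSO baseline, with parallel SRB staining for overt cytotoxicity.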

[5] = read-out: Urokinase-type plasminogen activator receptor (uPAR), PLAUR (gene 5329); test: BSK_CASM3C_uPAR: BioMAP Diversity Plus: CASM3C Assay for Urokinase-type plasminogen activator receptor (uPAR) Biomarker Activity (AID 2283054); settings: primary human coronary artery smooth muscle cells; actives raise or lower the signal;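 also: cell-surface uPAR protein level quantified by ELISA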
[6] = read-out: Transforming growth factor beta 1 (TGFb1), TGFB1 (gene 7040); test: BSK_KF3CT_TGFb1: BioMAP Diversity Plus: KF3CT Assay for Transforming growth factor beta 1 (TGFb1) Biomarker Activity (AID 2283072); settings: primary human keratinocytes with fibroblasts; actives raise or lower the signal
How it was run: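 ELISA quantifies TGF-b1 at 24 h post-dose in a primary human skin co-culture of keratinocytes and fibroblasts, with gain or loss judged against DMSO. Parallel SRB total-protein staining flags overt cytotoxicity.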

CD40, CD40 (gene 958) = test: BSK_SAg_CD40: BioMAP Diversity Plus: SAg Assay for CD40 Biomarker Activity (AID 2283088); settings: primary human HUVEC with PBMC; actives raise or lower the signal
How it was run: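 HUVEC plus PBMC co-culture, superantigen-activated, with CD40 read by ELISA 24 h after dosing. Curves fitted in both directions against DMSO. Overt cytotoxicity checked by parallel SRB total-protein staining.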

[7] = BSK_SAg_Proliferation: Cell Proliferation Assessment in the BioMAP Diversity Plus: SAg Assay (AID 2283095); settings: primary human HUVEC with PBMC;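 also: relative cell number as total protein by SRB absorbance in sub-confluent culture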
How it was run: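 Relative cell number in the endothelial cell/PBMC co-culture was quantified at 96 h by SRB staining (0.1% SRB, 10% TCA fixation, read at 560 nm). Curves were fitted in both directions relative to DMSO baseline.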

[8] = BSK_SAg_SRB: Viability Assessment in the BioMAP Diversity Plus: SAg Assay (AID 2283096); settings: primary human HUVEC with PBMC;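 also: cells read one day after compound addition; hits may be either gain or loss of signal compared with DMSO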
How it was run: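 SRB absorbance at 560 nm served as the viability read-out. Cells (HUVEC plus peripheral blood mononuclear cells) were TCA-fixed and stained 24 h post-dosing; activity fitted in both directions against DMSO controls.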

[9] = BSK_BT_PBMCCytotoxicity: PBMC Cytotoxicity Assessment in the BioMAP Diversity Plus: BT Assay (AID 2284225); settings: primary human B cells with PBMC;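 also: PBMC viability measured by Alamar Blue dye reduction fluorescence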
How it was run: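 Viability by Alamar Blue reduction (6 h, ex/em 546/580 nm) after 90 h culture of SEB/TSST-1-activated PBMC (20 ng/mL each) given compound 1 h before activation. DMSO served as baseline for curve fitting.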

[10] = BSK_BT_Bcell_Proliferation: Viability Assessment in the BioMAP Diversity Plus: BT Assay for B cell Proliferation (AID 2284227); settings: primary human B cells with PBMC
How it was run: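 Using a human primary B cell–PBMC co-culture, the assay measures total protein by sulforhodamine B absorbance as a gauge of proliferation after 72 h. Analysis followed the positive fitting direction with DMSO as baseline.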

[11] = read-out: Interleukin 6 (IL6), IL6 (gene 3569); test: BSK_BT_xIL6: BioMAP Diversity Plus: BT Assay for Interleukin 6 (IL6) Biomarker Activity (AID 2284228); settings: primary human B cells with PBMC
How it was run: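 Human B cell/PBMC co-culture; secreted IL-6 quantified by Luminex xMAP 24 h after chemical dosing, fitted relative to DMSO. Parallel PBMC viability by Alamar Blue after 1 h pretreatment, 20 ng/mL SEB and TSST-1, 90 h incubation.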

[12] = read-out: Interleukin 17A (IL17A), IL17A (gene 3605); test: BSK_BT_xIL17A: BioMAP Diversity Plus: BT Assay for Interleukin 17A (IL17A) Biomarker Activity (AID 2284229); settings: primary human B cells with PBMC
How it was run: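 Co-culture of human B cells and PBMC, dosed for 24 h in 96-well format. Secreted IL-17A measured with Luminex xMAP; gain-direction fitting against DMSO as baseline.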

[13] = read-out: Tumor necrosis factor (Homo sapiens) (UniProt P01375); test: BSK_BT_xTNFa: BioMAP Diversity Plus: BT Assay for Tumor necrosis factor alpha (TNF-alpha) Biomarker Activity (AID 2284230); settings: primary human B cells with PBMC
How it was run: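 Endpoint derived in the positive direction versus DMSO vehicle. Cells: B cells together with PBMC, exposed 24 h before TNF-alpha in the medium was read on the Luminex xMAP platform.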

[14] = read-out: Collagen III, COL3A1 (gene 1281); test: BSK_MyoF_CollagenIII: BioMAP Diversity Plus: MyoF Assay for Collagen III Biomarker Activity (AID 2284239); settings: primary human lung fibroblasts
How it was run: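 Primary human lung fibroblasts (BioMAP MyoF system) exposed 24 h. Collagen III measured by ELISA; positive-direction fit relative to DMSO.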

[15] = read-out: Interleukin 17F (IL17F), IL17F (gene 112744); test: BSK_BT_xIL17F: BioMAP Diversity Plus: BT Assay for Interleukin 17F (IL17F) Biomarker Activity (AID 2284243); settings: primary human B cells with PBMC
How it was run: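 Human PBMC co-cultured with B cells, compound exposure 24 h; secreted IL-17F quantified by Luminex xMAP, referenced to DMSO control. PBMC viability measured in parallel by Alamar Blue reduction.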

[16] = read-out: Interleukin 2 (IL2), IL2 (gene 3558); test: BSK_BT_xIL2: BioMAP Diversity Plus: BT Assay for Interleukin 2 (IL2) Biomarker Activity (AID 2284245); settings: primary human B cells with PBMC
How it was run: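 Secreted IL-2 was read by Luminex xMAP from B cells co-cultured with PBMC (human primary) 24 h post-dosing; activity was analysed as gain of signal relative to DMSO vehicle.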

[17] = read-out: Collagen IV, COL4A1 (gene 1282); test: BSK_MyoF_CollagenIV: BioMAP Diversity Plus: MyoF Assay for Collagen IV Biomarker Activity (AID 2284247); settings: primary human lung fibroblasts
How it was run: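 Collagen IV quantified by ELISA in human lung fibroblast cultures 24 h after chemical treatment, with DMSO as baseline. Parallel SRB staining (0.1% SRB after TCA fixation, 560 nm) flags overt cytotoxicity.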

[18] = read-out: Matrix Metallopeptidase 1 (MMP1), MMP1 (gene 4312); test: BSK_MyoF_MMP1: BioMAP Diversity Plus: MyoF Assay for Matrix Metallopeptidase 1 (MMP1) Biomarker Activity (AID 2284268); settings: primary human lung fibroblasts
How it was run: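 Human lung fibroblast primary cells; MMP1 measured by ELISA 24 h after dosing, fitted in the positive direction relative to DMSO. Parallel SRB staining (0.1%, after 10% TCA fixation, 560 nm) assesses overt cytotoxicity.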

[19] = read-out: TIMP metallopeptidase inhibitor 1 (TIMP1), TIMP1 (gene 7076); test: BSK_MyoF_TIMP1: BioMAP Diversity Plus: MyoF Assay for TIMP metallopeptidase inhibitor 1 (TIMP1) Biomarker Activity (AID 2284269); settings: primary human lung fibroblasts
How it was run: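 TIMP-1 levels were determined by ELISA in human lung fibroblasts treated for 24 h. DMSO served as negative control and baseline for upward curve fitting.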

Measured: AC50

Sequence of Tumor necrosis factor (Homo sapiens) (P01375 whole entry, looked up): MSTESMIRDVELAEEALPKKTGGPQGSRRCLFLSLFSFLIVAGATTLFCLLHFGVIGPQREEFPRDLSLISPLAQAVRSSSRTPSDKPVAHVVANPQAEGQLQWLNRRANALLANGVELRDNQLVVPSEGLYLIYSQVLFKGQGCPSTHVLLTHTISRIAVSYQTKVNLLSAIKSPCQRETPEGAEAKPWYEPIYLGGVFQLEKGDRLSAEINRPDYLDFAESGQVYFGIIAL

CC1(C)[C@H](C(=O)O[C@H](C#N)c2cccc(Oc3ccccc3)c2)[C@@H]1C=C(Br)Br
inactive: [1] | [2] | [3] | [4] | [5] | [6] | CD40, CD40 (gene 958) | [7] | [8] | [9] | [10] | [11] | [12] | [13] | [14] | [17] | [18] | [19]
active: [4] 1.2 µM | [7] 3.97 µM | [10] 20 µM | [11] 15.2 µM | [12] 20 µM | [15] 28.7 µM and 20 µM | [16] 29.1 µM and 20 µM

CCNCC
inactive: [1]

O=[N+]([O-])c1ccc(Cl)cc1
inactive: [2] | [3] | [4] | [5] | [6] | CD40, CD40 (gene 958) | [7] | [8]

O=C1C=CC(=O)C=C1
active: [2] 8.8 µM | [6] 29.9 µM and 12.4 µM | CD40, CD40 (gene 958) 29 µM and 27.7 µM | [7] 6.38 µM and 3.38 µM | [9] 17.3 µM and 27.7 µM | [10] 17.8 µM and 24.2 µM | [11] 11.3 µM and 25.7 µM | [12] 13.6 µM and 20 µM | [13] 24 µM and 33.1 µM | [14] 32.2 µM and 20 µM | [15] 29.2 µM | [16] 26.3 µM and 32 µM | [17] 34.4 µM | [18] 5.76 µM | [19] 30.3 µM
inactive: [2] | [3] | [4] | [5] | [8] | [17] | [18] | [19]

CC(Cc1ccc(C(C)(C)C)cc1)CN1C[C@@H](C)O[C@@H](C)C1 (stereo partly drawn)
inactive: [1]

CCC(C)c1cc([N+](=O)[O-])cc([N+](=O)[O-])c1OC(=O)C=C(C)C (stereo not drawn)
active: [2] 14.5 µM | [3] 8.71 µM | [4] 3.97 µM | [6] 12.4 µM | CD40, CD40 (gene 958) 7.96 µM | [7] 8.87 µM | [8] 15.3 µM | [9] 20 µM | [10] 32.6 µM | [11] 20 µM | [12] 14.4 µM | [13] 30.8 µM | [14] 5.36 µM | [15] 29.3 µM | [16] 30.9 µM | [17] 12.3 µM | [19] 13.5 µM
inactive: [18]

COC(C)(C)CCC[C@H](C)C/C=C/C(C)=C/C(=O)OC(C)C
active: [2] 37.4 µM | [3] 32 µM | [5] 31.2 µM | [6] 15.3 µM | CD40, CD40 (gene 958) 26.8 µM | [7] 28.6 µM | [8] 33.3 µM | [9] 20 µM | [10] 28.8 µM | [11] 20 µM | [12] 13.4 µM | [13] 32.5 µM | [15] 24.4 µM | [16] 28.4 µM | [18] 26.9 µM
inactive: [4] | [14] | [17] | [19]

CNC(=O)Oc1cc(C)c(SC)c(C)c1
active: [5] 20 µM | CD40, CD40 (gene 958) 16.7 µM | [9] 15.6 µM | [10] 20.1 µM | [11] 8.6 µM | [12] 11.5 µM | [13] 29.7 µM | [15] 20 µM
not listed: [1]
inactive: all other assays above

CCc1cc(C)cc(CC)c1-c1c(OC(=O)C(C)(C)C)n2n(c1=O)CCOCC2
active: [6] 20 µM
not listed: [1]
inactive: all other assays above
